For ten compounds, Potency and activity change, negative = cell killing results are on record in PubChem BioAssay (NCATS).

Inconclusive results are not listed. A number with no mark means an inactive call. Calls of active or inactive are those of the source. Calls come from the whole dose curve; as a rule, active = well fitted curve in the direction sought with a large enough effect; inconclusive = small, poorly fitted or top-dose-only effect, or another doubt; inactive = no such curve, though single readings can be large; an effect the other way counts as inactive or inconclusive.

The nature of test [1]: Primary qHTS for inhibitors of nuclear receptor binding SET domain protein 2 (NSD2) in an RCH-ACV wild type WT cells (2C) (AID 1645877). Note: nearly all actives have a fitted effect of over 70% in size. Note: potency is the fitted concentration of half-maximal effect. The conditions noted are these: RCH-ACV (leukaemia line) NSD2 WT (2C) viability, CellTiter-Glo, 72 h; series mostly up to 44.9 µM. On the technique in general: In qHTS, concentration-response curves come from the screen itself.
The target in test [2] is Glutathione peroxidase 1 (Homo sapiens) (UniProt P07203). In words: Primary qHTS Assay for Inhibitors of Recombinant Selenoprotein Glutathione Peroxidase 1 (GPX1) (AID 1845191). Note: nearly all actives have a fitted effect of over 65% in size. The conditions noted are these: recombinant GPX1, GR-coupled NADPH fluorescence, 15 min; series mostly up to 48.8 µM. In short, it runs like this:
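NADPH consumption tracked by fluorescence at 340/450 nm between t=0 and t=15 min, room temperature. Final mix: 10 nM GPX1, 100 nM glutathione reductase, 1 mM GSH, 0.5 mM NADPH, 0.5 mM cumene hydroperoxide, 0.01% BSA; 30 min compound–enzyme preincubation.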

Test [3] concerns the target Phospholipid hydroperoxide glutathione peroxidase GPX4 (Homo sapiens) (UniProt P36969). In words: Primary qHTS Assay for Inhibitors of Recombinant Selenoprotein Glutathione Peroxidase 4 (GPX4) (AID 1845192). Note: nearly all actives have a fitted effect of over 65% in size. To be noted: recombinant GPX4, GR-coupled NADPH fluorescence, 15 min; series mostly up to 50 µM. The essentials: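 NADPH consumption followed by fluorescence at 340/450 nm, t=0 and after 15 min at room temperature. Reaction started with cumene hydroperoxide (0.5 mM final) after 30 min compound–GPX4 preincubation; final 200 nM GPX4, 100 nM GR, 1 mM GSH, 0.5 mM NADPH.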
% is set by controls: 0 for no effect and ±100 for the full control effect.

Chain of Phospholipid hydroperoxide glutathione peroxidase GPX4 (Homo sapiens) (P36969 whole entry, looked up): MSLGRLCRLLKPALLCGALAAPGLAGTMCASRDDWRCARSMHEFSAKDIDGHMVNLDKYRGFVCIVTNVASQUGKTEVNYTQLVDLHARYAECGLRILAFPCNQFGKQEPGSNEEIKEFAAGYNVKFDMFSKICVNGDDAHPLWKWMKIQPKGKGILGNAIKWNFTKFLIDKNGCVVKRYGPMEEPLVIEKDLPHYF
Chain of Glutathione peroxidase 1 (Homo sapiens) (P07203 whole entry, looked up): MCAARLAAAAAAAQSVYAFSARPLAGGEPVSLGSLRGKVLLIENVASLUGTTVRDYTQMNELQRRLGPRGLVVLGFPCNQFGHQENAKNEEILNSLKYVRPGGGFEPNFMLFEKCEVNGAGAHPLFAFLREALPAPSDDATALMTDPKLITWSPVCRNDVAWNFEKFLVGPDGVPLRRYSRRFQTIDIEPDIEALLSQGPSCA

On to `CC(=O)OC1CC(O)C(C)(C)C2CC(OC(C)=O)C3(C)C(CCC4(C)C(c5ccoc5)C(=O)C5OC543)C12C` (stereo not given), for which the Potency result in test [1], in test [2] and in test [3] was “inactive” in each case.
Turning to `COC1CC(OC2CCC3(C=O)C(CCC4C3CCC3(C)C(C5=CC(=O)OC5)CCC43O)C2)OC(C)C1OC1OC(CO)C(O)C(O)C1O` (stereo not given), the Potency in test [1] is 0.153 µM (active). Moreover, the Potency entry in test [2] and in test [3] was “inactive” throughout.
On to `Clc1ccc(N2C[C@H]3CC[C@@H](C2)N3)nn1`, for which the Potency result in test [1], in test [2] and in test [3] was “inactive” throughout.
For the compound `CC12CCC3C(CCC4(O)CC(O)CCC34C=O)C1(O)CCC2C1=CC(=O)OC1` (stereo not given), the Potency in test [1] is 0.515 µM (active). Besides, the Potency result in test [2] and in test [3] was “inactive” in each case.
On to `CC(C)(C)c1cc(C(C)(C)C)c2c(c1)C(O)(C(F)(F)F)C(=O)O2` (stereo not given), for which the Potency entry in test [1], in test [2] and in test [3] was “inactive” throughout.
Turning to `C[C@@]1(C(=O)O)CC[C@]2(C)CC[C@]3(C)C4=CC(=O)c5cc(O)c(O)cc5[C@]4(C)CC[C@@]3(C)[C@@H]2C1`, the Potency entry in test [1], in test [2] and in test [3] was “inactive” in each case.
As to `CCc1c(C(=O)C(N)=O)c2c(OCC(=O)OC)cccc2n1Cc1ccccc1`, the Potency entry in test [1], in test [2] and in test [3] was “inactive” in each case.
For `Cn1ncnc1COc1nn2c(-c3c(F)cccc3F)nnc2cc1C1CCC1`, the Potency result in test [1], in test [2] and in test [3] was “inactive” in each case.
As to `C=C[C@H]1[C@H](O[C@@H]2O[C@H](CO)[C@@H](O)[C@H](O)[C@H]2O)OC=C2C(=O)OCC[C@H]21`, the Potency result in test [1], in test [2] and in test [3] was “inactive” each time.
Regarding `C/C=C(\C)C(=O)OC1C(C)OC(OC2C(C)OC(OC3CCC4(C)C(=CCC5C4CCC4(C)C(C(C)OC6OC(COC7OC(CO)C(O)C(O)C7O)C(O)C(O)C6O)CCC54O)C3)CC2OC)C(O)C1OC` (stereo not given), the activity change, negative = cell killing in test [1] is -10% [at 9.23 µM]. In addition, the Potency result in test [2] and in test [3] was “inactive” in each case.
